SMILES strings stand for the structures. Where “and” joins values, the source holds several entries; their conditions need not be identical. Identical values can stand only once. Results filed as inconclusive are left out. The source holds several records for some structures; these can differ, active in one and inactive in another. Calls of active or inactive are those of the source. The call rests on the fitted dose curve; in most records, active means well fitted activation curve with a large enough effect in the repeat runs; inconclusive means weak or mixed curves; inactive means flat fitted curve, though single readings scatter.
Further: nearly all actives have a fitted effect of over 45% in size.
On the % scale 0 is the no-effect control and ±100 the full control effect; potency means the concentration at half of the fitted maximal effect.

The nature of one test: A CellTox Green Cytotoxicity Assay to monitor cytotoxicity in HEK293 cells - 24 hour (AID 1224875). Conditions: CellTox Green fluorescence; series mostly up to 76.8 µM; activity change: at the top concentration. The gist of the method:
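Cytotoxicity was tracked continuously in HEK293 cells by a DNA-binding dye excluded from viable cells. Compounds were transferred in DMSO 5 h after seeding; fluorescence was recorded at intervals up to 40 h.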
Take `C=CC(C)(CCC=C(C)C)OC(=O)/C=C/c1ccccc1` (stereo not drawn): the Potency is 27.5 µM (active). `COc1nccnc1CC(C)C`: the “activity change” value was 15.6% (inactive). In the case of `CCCCC(CC)COC(=O)c1ccc(O)cc1` (stereo not drawn), the Potency is 43.5 µM (active) and 21.9 µM (active).

On to `Cc1c(C(=O)O)cccc1[N+](=O)[O-]`, for which the “activity change” value was -17.1% (inactive). The same measure, in the same setting: in the case of `Clc1ccccc1CN1CCc2sccc2C1` it was 13.2% [at 35.3 µM, stronger effect = higher value] (inactive). Turning to `Clc1ccc(C(c2ccccc2Cl)C(Cl)Cl)cc1` (stereo not drawn), the Potency result was “inactive”. As to `CCC(C)c1ccccc1` (stereo not drawn), the “activity change” value is -2.65% (inactive). The same measure, in the same setting: in the case of `CCCCCCCOC(=O)c1ccccc1C(=O)OCCCCCCC` it was -2.01% (inactive). For the molecule `COCC(=O)O[C@]1(CCN(C)CCCc2nc3ccccc3[nH]2)CCc2cc(F)ccc2[C@@H]1C(C)C`, the Potency is 21.3 µM (active). Same read-out and setting: next, `O[C@@H](c1cc(C(F)(F)F)nc2c(C(F)(F)F)cccc12)[C@H]1CCCCN1`: 26.8 µM (active). Regarding `CC(C)=C1CC[C@@H](C)CC1=O`, the “activity change” value was -1.54% (inactive). On the same count and under the same terms, in the case of `SCCCCCCCCS` it was -0.737% (inactive).

The nature of another test: A CellTox Green Cytotoxicity Assay to monitor cytotoxicity in HepG2 cells - 16 hour (AID 1224876). Conditions: CellTox Green fluorescence; series mostly up to 76.8 µM; cytotoxicity increase: at the top concentration. In a few lines: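 Real-time, homogeneous cytotoxicity readout: dead-cell DNA staining by CellTox Green in HepG2 monolayers, fluorescence measured at timed intervals up to 40 h of continuous compound exposure.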
Take `CCC(=O)CC(C)CC` (stereo not drawn): the cytotoxicity increase was 5.23% [at 0.29 µM] (inactive). In the case of `C=C/C=C/C=C/CCCCC`, the cytotoxicity increase was -3.81% [at 15.8 µM] (inactive). On the same count and under the same terms, in the case of `Oc1c(Br)cc(Br)c2cccnc12` it was 3.83% [at 35.3 µM] (inactive); in that of `CCCCCCCC/C=C\CCCCCCCC(=O)NCc1ccc(O)c(OC)c1`, -0.0795% [at 35.3 µM] (inactive). As to `CCCOc1sc(C(=O)N2CCC(c3cc(CN)ccc3F)CC2)c(C)c1Br`, the Potency is 20 µM (active).

In the case of `O=S(O)O`, the cytotoxicity increase is -6.63% [at 15.8 µM] (inactive). On the same count and under the same terms, in the case of `NCCCCCCNCCCCCCN` it was -3.08% (inactive); in that of `C=CC/C=C/C/C=C/C/C=C/C`, -0.747% (inactive); in that of `C=CCCCCCCC=C`, 2.06% (inactive). Still for that read-out and setting: in the case of `CCCCN(C)C` it was -0.278% (inactive). `CC(NCCC(c1ccccc1)c1ccccc1)c1ccccc1` (stereo not drawn): the Potency was 23.9 µM (active).

Turning to `CCCCCCCCCCCCCCCC`, the “cytotoxicity increase” value was -1.82% (inactive). Same read-out and setting: in the case of `CCc1cccc(CC)c1NC(=O)C(=O)O` it was 10.7% (inactive).

In the case of `O=C1OC(OC(=O)c2cccnc2Nc2cccc(C(F)(F)F)c2)c2ccccc21` (stereo not drawn), the “cytotoxicity increase” value is -0.155% [at 35.3 µM] (inactive). `CN1[C@@H]2CC[C@H]1CC(OC(=O)C(CO)c1ccccc1)C2` (stereo partly drawn): the Potency entry is “inactive”. Regarding `CC(COC(=O)c1ccccc1)OC(=O)c1ccccc1` (stereo not drawn), the “cytotoxicity increase” value was -8.17% (inactive). Still for that read-out and setting: in the case of `CCOC(=O)CN` it was 0.233% (inactive); in that of `COC(=O)CC(C)CCC=C(C)C` (stereo not drawn), 0.0931% (inactive); in that of `CCCCCCCC(=O)OCC`, 5.69% (inactive). In the case of `CCOC(/C=C(\C)CCC=C(C)C)OCC`, the “cytotoxicity increase” value was -6.95% (inactive).

In the case of `CCC1CCCCC1`, the “cytotoxicity increase” value is -10.5% (inactive).

`CCCCCCCCCCCCCCNCCO`: the Potency is 10.7 µM (active). As for `O=C1c2c(O)ccc(O)c2C(=O)c2c(NCCNCCO)ccc(NCCNCCO)c21`, the “cytotoxicity increase” value is -62.4% [at 35.3 µM] (inactive). With `Cc1c(-c2ccc(O)cc2)n(Cc2ccc(OCCN3CCCCCC3)cc2)c2ccc(O)cc12`, the Potency is 23.9 µM (active). Still for that read-out and setting: in the case of `C=CC(C)(CCC=C(C)C)OC(=O)/C=C/c1ccccc1` (stereo not drawn) it was 27.5 µM (active). Consider `COc1nccnc1CC(C)C`, for which the “cytotoxicity increase” value is 0.255% (inactive). With `CCCCC(CC)COC(=O)c1ccc(O)cc1` (stereo not drawn), the Potency entry is “inactive and 30.9 µM (active)”. With `Cc1c(C(=O)O)cccc1[N+](=O)[O-]`, the “cytotoxicity increase” value is -3.7% (inactive).

`Clc1ccccc1CN1CCc2sccc2C1`: the “cytotoxicity increase” value is -2.08% [at 35.3 µM] (inactive). Same read-out and setting: next, `Clc1ccc(C(c2ccccc2Cl)C(Cl)Cl)cc1` (stereo not drawn): 3.27% [at 35.3 µM] (inactive).

On to `CCC(C)c1ccccc1` (stereo not drawn), for which the “cytotoxicity increase” value is -10% (inactive). On the same count and under the same terms, in the case of `CCCCCCCOC(=O)c1ccccc1C(=O)OCCCCCCC` it was -4.15% (inactive). As for `COCC(=O)O[C@]1(CCN(C)CCCc2nc3ccccc3[nH]2)CCc2cc(F)ccc2[C@@H]1C(C)C`, the Potency was 19 µM (active).

As to `O[C@@H](c1cc(C(F)(F)F)nc2c(C(F)(F)F)cccc12)[C@H]1CCCCN1`, the Potency is 23.9 µM (active).

Regarding `CC(C)=C1CC[C@@H](C)CC1=O`, the “cytotoxicity increase” value was 0.446% (inactive). In the case of `SCCCCCCCCS`, the Potency is 19.5 µM (active).

Source of the values: PubChem BioAssay (Tox21).
